# Shown are actives, neighbours in structure and some others; about 2.8% of the full set was active somewhere.
# KLK7 zymogen act: proKLK7 (human) activation, primary screen. purified proKLK7, EDANS-DABCYL substrate fluorescence; 100% is mature enzyme control, 0% vehicle. activation, % at 7 µM. 370,000 compounds, 0.9% hits. AID 652039;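 active means activation above the mean of all tested compounds plus 3 SD, computed per campaign excluding outliers beyond control limits, cut at about 13% in these data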
# Target sequence (P49862 whole entry, looked up): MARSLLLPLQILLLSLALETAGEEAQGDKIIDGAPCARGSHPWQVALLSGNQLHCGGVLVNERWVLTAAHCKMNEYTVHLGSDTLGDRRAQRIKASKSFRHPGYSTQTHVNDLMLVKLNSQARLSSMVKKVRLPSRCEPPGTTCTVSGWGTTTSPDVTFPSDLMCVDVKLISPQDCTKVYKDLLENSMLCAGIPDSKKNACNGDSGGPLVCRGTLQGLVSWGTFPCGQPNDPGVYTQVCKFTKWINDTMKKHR
# SMARCA2 act: increases SMARCA2 function in MMTV reporter cells. 370,000 compounds, 1% hits. MG213 cells, MMTV-luciferase reporter, dexamethasone, overnight. activation, % at 9.1 µM; in the data active means activation above about 7.8%;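 further: 0% = vehicle wells and 100% = reference activator wells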
# MsrA act: bovine methionine sulfoxide reductase A activation | purified bovine MsrA, absorbance read-out | activation, % at 10.6 µM | 360,000 compounds, 0.3% hits; in the data active means activation above about 7.5%;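 further: 0% = vehicle and 100% = reference activator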
# MsrA inh: inhibitors of bovine MsrA. 360,000 compounds, 0.75% hits. inhibition, % at 15.5 µM. purified bovine MsrA, absorbance read-out;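 further: 0% = vehicle wells with enzyme and 100% = reference inhibitor wells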
# MsrA act confirm: confirmation of bovine methionine sulfoxide reductase A activators; 1,000 compounds, 12% hits; shares compounds with MsrA act; purified bovine MsrA, absorbance read-out; AID 602270; activation, % at 10.6 µM; in the data active means activation above about 4%;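 further: enzyme coupled to thioredoxin and thioredoxin reductase with NADPH; 0% = vehicle wells and 100% = reference activator wells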
# MsrA conf: bovine MsrA inhibition, confirmed; shares compounds with MsrA inh; purified bovine MsrA, absorbance read-out; AID 651822; inhibition, % at 15.5 µM; 2,300 compounds, 41% hits;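 further: coupled to thioredoxin reductase with NADPH and selenocystamine and DMSO as substrate; 0% = vehicle only and 100% = full effect of reference inhibitor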
# SMARCA2 act conf: confirmation of SMARCA2 (BRM) function activators; MG213 cells, MMTV-luciferase with dexamethasone, luminescence, overnight; MG213 cells expressing E1A, Rb sequestered; DMSO wells 0%, reference activator 100%; shares compounds with SMARCA2 act; 3,500 compounds, 30% hits; activation, % at 9.1 µM; AID 652260;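 active means activation above its plate's cutoff, the mean activation of tested wells plus 3 SD, cut at about 7.9% in these data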
# VP16 Luc act: GAL4-VP16 reporter activation counter-screen | shares compounds with SMARCA2 act | HEK293 GAL4-VP16 pG5luc reporter, luciferase luminescence; scaled: DMSO wells 0%, SAHA wells 100% | activation, % at 9.1 µM | 3,500 compounds, 41% hits;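 active means activation above the solvent-only control well mean plus 3 SD, averaged across control plates, cut at about 5.2% in these data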
# Numbers without * were called inactive; x = not tested or not shown. Unless noted, no stated cut-off is given here; in the data, active means inhibition above about 4.5%; inactive means the rest.
SMILES,KLK7 zymogen act,SMARCA2 act,MsrA act,MsrA inh,others
CCCCN1C(=O)/C(=C/c2ccc(N(C)C)cc2)C(=O)N(Cc2ccco2)C1=O,0,4,-5,5.3*,MsrA conf=5.5*
O=P(C(Cl)Cl)(N1CCOCC1)N1CCOCC1,0,-2,0,0,
CN1CCc2cc(O)cc3c2[C@H]1Cc1ccc(O)c(O)c1-3,-43,1,-7,0,
CC1=CC(=C2C(=O)NC(=O)NC2=O)C=C(C(F)(F)F)N1C(C)C,0,-1,-5,4.9*,MsrA conf=2
O=c1[nH]sc2cc(F)ccc12,0,13*,12*,0,MsrA act confirm=10*;SMARCA2 act conf=11*;VP16 Luc act=0
COCCCn1c(N)c(C(=O)Nc2ccccc2)c2nc3ccccc3nc21,-6,1,-1,-1,
CC(C)(C)NC(=O)CN1C(=O)[C@@H](Cc2c[nH]c3ccccc23)N=C(c2ccccc2)c2ccccc21,0,-3,x,x,
COc1ccccc1-n1c(/C=C/c2ccc(O)cc2)nc2ccccc2c1=O,-1,-2,-2,4.6*,
Cn1ncnc2c(=O)n(C)c(=O)nc1-2,x,x,14*,x,MsrA act confirm=12*
C[C@H]1CN([C@@H](C)CO)C(=O)CCCn2cc(nn2)CO[C@@H]1CN(C)C(=O)Oc1cccc2ccccc12,0,3,x,0,
CC(=O)NCC1=C(c2ccc(S(C)(=O)=O)cc2)C[C@@H]2CC[C@H]1N2CCOc1ccccc1,0,-1,x,0,
O=S1(=O)N(CCN2CC=C(c3c[nH]c4cc(F)ccc34)CC2)c2cccc3c2N1CCC3,0,-6,7.8*,-1,MsrA act confirm=-1
c1ccc(Cc2cnc(N3CCNCC3)nc2)cc1,-1,-3,x,1,
CN(C)C(=O)Oc1ccc(C(=O)c2ccccc2)cc1,-1,7.9*,-5,1,
O=P(C(c1ccc2c(c1)OCO2)N1CCOCC1)(N1CCOCC1)N1CCOCC1 (stereo unspecified),0,0,13*,-1,MsrA act confirm=-3
O=C1Nc2ccccc2/C1=C/c1nc2ccccc2c(=O)n1-c1ccc(O)cc1,0,-1,-5,4,
CCOC(=O)[C@]12Cc3cc(Cl)ccc3[C@H]1N(C1CCCCC1)C(=O)c1ccccc12,x,x,-3,x,
C=CCN1C[C@H](C)N(C(c2ccc(C(=O)N(CC)CC)cc2)c2cccc(OC)c2)CC1C (stereo partly specified),1,6,x,0,
CC[C@@H]1C[C@H]2CC[C@H](O2)[C@H](C)C(=O)O[C@@H](C)C[C@@H]2CC[C@@H](O2)[C@@H](C)C(=O)O[C@H](C)C[C@H]2CC[C@H](O2)[C@H](C)C(=O)O[C@@H](C)C[C@@H]2CC[C@@H](O2)[C@@H](C)C(=O)O1,0,-6,x,0,
O=C1NC(=O)N(CC2CCCO2)C(=O)/C1=C/c1cccs1 (stereo unspecified),0,-4,-3,1,
COc1ccc2nc(-c3ccc(CN4CCC(n5c(=O)[nH]c6cc(Cl)ccc65)CC4)cc3)c(-c3ccccc3)nc2c1,-13,6,x,1,
O=c1[nH]c(O)c(C=Nc2ccc(F)c(Cl)c2)c(=O)[nH]1,-1,0,-4,2,
OCC[n+]1c2ccccc2nc2ccc(N3CCOCC3)cc21,0,-4,21*,5.8*,MsrA act confirm=10*
O=C(CCc1ccccc1)N1Cc2cc(N3CCOCC3)ccc2-n2nncc2C1,0,-3,-9,1,
CCN(CC)c1ccc(/C=C2/C(=O)NC(=O)N(CC3CCCO3)C2=O)cc1 (stereo unspecified),0,-2,-7,5.2*,
SMILES,KLK7 zymogen act,SMARCA2 act,MsrA act,MsrA inh,others
C[n+]1c(-c2ccccc2)c2cc(N)ccc2c2ccc(N)cc21,6,-4,4,44*,MsrA conf=34*
NC(Cc1ccc(O)cc1)C(=O)NN=Cc1ccc(N(CCCl)CCCl)cc1 (stereo unspecified),1,-5,-6,7.7*,
CCOP(=O)(OCC)c1cccc(O)c1,-1,-2,-4,-1,
O=c1[nH]c(=S)n(Cc2ccc(F)cc2)c(O)c1C=NCCCn1ccnc1,0,-1,-5,4.5*,
C/C=C(\C)C(=O)N[C@@H](c1ccccc1)[C@@H](O)C(=O)O[C@H]1C[C@@]2(O)[C@@H](OC(=O)c3ccccc3)C3[C@](C)(C(=O)[C@H](OC(C)=O)C(=C1C)C2(C)C)[C@H](O)C[C@H]1OC[C@@]31OC(C)=O (stereo partly specified),0,0,10*,0,MsrA act confirm=-1
CC(C)(C)c1cc(O)ccc1O,0,-4,x,1,
CCCCn1c(NS(=O)(=O)c2ccccc2)c(C(=O)OCC)c2nc3ccccc3nc21,8,-1,-4,1,
O=C1Nc2ccccc2/C1=C/c1cnc[nH]1,0,-1,-3,6.4*,MsrA conf=4
COC(=O)C1=C(c2ccc(F)cc2OCc2ccccc2)C[C@@H]2CC[C@H]1N2C(=O)NCC1CC1,1,-1,8.4*,1,MsrA act confirm=0
O=C(O)c1ccc(N=Cc2c(O)[nH]c(=O)[nH]c2=O)cc1,-1,-4,-3,4.6*,
COCCCn1c(N)c(C(=O)NCc2ccco2)c2nc3ccccc3nc21,34*,6,x,0,
COc1ccc2c(C)c(CC(=O)N3C[C@H]4C[C@@H](C3)c3cccc(=O)n3C4)c(=O)oc2c1C,-15,2,-4,4.9*,MsrA conf=2
CN1CCc2cc3c(c4c2C1Cc1ccccc1-4)OCO3 (stereo unspecified),-1,-3,48*,1,
O=C(O)C(Br)Br,0,-2,x,0,
O=C(NCCN1CCC2(CC1)C(=O)NCN2c1ccccc1)c1cccc(F)c1,0,-2,x,-1,
COc1ccc2c(C)c(CC(=O)N3C[C@H]4C[C@@H](C3)c3cccc(=O)n3C4)c(=O)oc2c1,3,-3,-3,2,
CCOP(=O)(Nc1ccc2c(c1)C(=NNC(N)=S)c1ccccc1-2)OCC,1,0,-1,15*,MsrA conf=11*
CCOC(=O)CC[C@@H]1CC[C@]2(CCCN(Cc3ccccn3)C2)O1,-1,-2,x,x,
CNC(=S)N1CCn2cccc2C1c1cccnc1 (stereo unspecified),0,-2,20*,2,MsrA act confirm=-4
COc1cc(C(=O)Nc2ccc(Br)cc2C(=O)c2ccccc2)cc(OC)c1OC,26*,2,2,-1,
CCCCn1c(NC(=O)c2ccc(Br)o2)c(C(=O)OCC)c2nc3ccccc3nc21,19*,0,-4,2,
COc1ccc(Cc2cn(C)c(N)n2)cc1,-1,-1,x,x,
